Screen size: about 5,400 compounds; about 190 (3.5%) showed an effect of 50% or more. What follows is part of a selection rich in strong results, with near analogues and random picks from the rest.
What follows are compounds tested on Vero-E6 (assay: primary screen, phospholipidosis by LipidTOX staining; higher = more effect of the substance). Settings: 10 µM.
Procedure, shortened: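 Single-concentration screen at 10 μM, with DMSO 0.1 v/v % and amiodarone 10 μM as controls. Read-out is LipidTOX Red phospholipid staining, which tolerates aldehyde fixation, in Vero-E6 cells.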
`Cn1cc(C2=C(c3cn(CCCSC(=N)N)c4ccccc34)C(=O)NC2=O)c2ccccc21` was tested, and the result_ITMP was 15.8%.
`COc1cccc(CCc2ccccc2OCC[C@@H]2C[C@@H](O)CN2C)c1` showed a result_ITMP of 90.4%.
In the case of `Cc1ccc(Oc2ccccc2-c2csc(NC3=NCCCN3)n2)c(C)c1`, the result_ITMP was 6.61%.
`O[C@@H]1[C@H](O)[C@@H](CCl)O[C@H]1n1cnc2c(NC3CC4CCC3C4)ncnc21` (mixture of isomers) was tested, and the result_ITMP was -1.27%.
`COc1cc(NC(C)CCCN)c2ncccc2c1` (stereo not shown) showed a result_ITMP of 1.37%.
Compound `C[C@@]1(O)[C@H](O)[C@@H](CO)O[C@H]1n1cnc2c(O)nc(N)nc21` has a result_ITMP of 7.18%.
`COc1ccccc1N1CCN(CCCCNC(=O)c2ccc3ccccc3c2)CC1` gave a result_ITMP of 34.4%.
With `COc1ccc2c(c1)c(C1=C(c3c[nH]c4ccccc34)C(=O)NC1=O)cn2CCCN(C)C` the result_ITMP was 120%.
For `CC(=O)C(=O)[O-]`, the result_ITMP was -8.52%.
`CC[C@]12C=CCN3CC[C@@]4(c5cc([C@@]6(C(=O)OC)C[C@H]7C[C@@H](C(C)(F)F)CN(Cc8c6[nH]c6ccccc86)C7)c(OC)cc5N(C)[C@H]4[C@@](O)(C(=O)OC)[C@@H]1OC(C)=O)[C@@H]32` gave a result_ITMP of 49.7%.
Work on `CCN(CC)CCCCNc1ncc2cc(-c3c(Cl)cccc3Cl)c(NC(=O)NC(C)(C)C)nc2n1` yielded a result_ITMP of 69.2%.
`CC(C)(C)c1ccc(C(O)CCCN2CCC(C(O)(c3ccccc3)c3ccccc3)CC2)cc1` (stereo not shown) gave a result_ITMP of -4.73%.
`CCN(CC)CCOC(=O)C(c1ccccc1)c1ccccc1` gave a result_ITMP of 3.73%.
`O=C([O-])C(O)Cc1ccc(O)c(O)c1` (stereo not shown) showed a result_ITMP of 1.45%.
`O=C([O-])[C@H](O)[C@@H](O)[C@H](O)[C@H](O)C(O)CO` (stereo partly shown) was tested, and the result_ITMP was -2.51%.
`CCCCOc1cc(C(=O)OCCN(CC)CC)ccc1N` was tested, and the result_ITMP was 18.9%.
`Cc1onc(-c2c(F)cccc2Cl)c1C(=O)N[C@@H]1C(=O)N2[C@@H]1SC(C)(C)[C@@H]2C(=O)[O-]` gave a result_ITMP of -6.63%.
For `O=S(=O)([O-])CCS`, the result_ITMP was -2.99%.
For `Nc1ncnc2c1c(-c1ccc(Oc3ccccc3)cc1)nn2C1CCCC1`, the result_ITMP was -1.17%.
`Cc1ccc(Cl)c(Nc2ccccc2C(=O)[O-])c1Cl` was tested, and the result_ITMP was -2.49%.
In the case of `CCCN(CCC)C(=O)C(CCC(=O)[O-])NC(=O)c1ccccc1` (stereo not shown), the result_ITMP was -3.27%.
In the case of `CCOC(=O)[C@H](C)C[C@@H](Cc1ccc(-c2ccccc2)cc1)NC(=O)CCC(=O)[O-]`, the result_ITMP was 0.47%.
Work on `C[C@]12CCC(=O)C[C@@H]1CC[C@@H]1[C@@H]2CC[C@]2(C)C=CC[C@@H]12` yielded a result_ITMP of -0.52%.
Work on `N[C@H]1CC[C@H](N[C@@H]2C[C@H]2c2ccccc2)CC1` yielded a result_ITMP of 65.7%.
`CO[C@@H]1[C@H](OC(=O)NC(=O)CCl)CC[C@]2(CO2)[C@H]1[C@@]1(C)O[C@@H]1CC=C(C)C` gave a result_ITMP of 16.1%.
With `N#CN/C(=N\c1ccncc1)NCCCCCCOc1ccc(Cl)cc1` the result_ITMP was 0.38%.
For `CCC(=O)O[C@@H]1CC(=O)O[C@H](C)C/C=C/C=C/[C@H](OC(C)=O)[C@H](C)C[C@H](CC=O)[C@H](O[C@@H]2O[C@H](C)[C@@H](O[C@H]3C[C@@](C)(OC(C)=O)[C@@H](OC(=O)CC)[C@H](C)O3)[C@H](N(C)C)[C@H]2O)[C@H]1OC`, the result_ITMP was 7.16%.
Work on `Cn1cc(-c2ccc3ncc(Cc4ccc5ncccc5c4)n3n2)cn1` yielded a result_ITMP of 3.96%.
In the case of `CN1CCN(c2ccc(Nc3ncc4cc(C#N)c(=O)n(C5CCCC5)c4n3)cc2)CC1`, the result_ITMP was -0.88%.
`Cc1ccc(-c2n[nH]c3c2C(c2cccc(O)c2)N(c2ccc(C(=O)O)cc2)C3=O)cc1` (stereo not shown) showed a result_ITMP of 0.62%.
Compound `CC[C@@H]1C(=O)N(C)c2cnc(Nc3ccc(C(=O)NC4CCN(C)CC4)cc3OC)nc2N1C1CCCC1` has a result_ITMP of 66.8%.
For `COc1cc2ncnc(Nc3ccc(F)c(Cl)c3)c2cc1NC(=O)/C=C/CN1CCCCC1`, the result_ITMP was 19.4%.
Compound `C/C=C(\C(=C\C)c1ccc(O)cc1)c1ccc(O)cc1` has a result_ITMP of 0.7%.
In the case of `C=CC(=O)Nc1cccc(Oc2nc(Nc3ccc(N4CCN(C)CC4)cc3)nc3ccsc23)c1`, the result_ITMP was 37.8%.
With `O=C([O-])CCC/C=C\C[C@@H]1[C@@H](/C=C/[C@@H](O)COc2cccc(Cl)c2)[C@H](O)C[C@@H]1O` (racemic) the result_ITMP was -1.06%.
Work on `CC(C)[C@@H](C)/C=C/[C@@H](C)[C@H]1CC[C@H]2C3=CC=C4C[C@@H](O)CC[C@]4(C)[C@H]3CC[C@]12C` yielded a result_ITMP of -5.48%.
In the case of `O=C(N[C@H]1CN2CCC1CC2)c1cnc2ccsc2c1O`, the result_ITMP was -2.55%.
`C[C@H](Oc1cc(-c2cnn(C3CCNCC3)c2)cnc1N)c1c(Cl)ccc(F)c1Cl` showed a result_ITMP of 70.2%.
In the case of `COc1cc(C(=O)NC2CCN(C)CC2)c(F)cc1Nc1ncc2c(n1)N(C1CCCC1)CC(F)(F)C(=O)N2C`, the result_ITMP was 69.4%.
In the case of `Cc1[nH]c(/C=C2\C(=O)Nc3ccc(S(=O)(=O)N(C)c4cccc(Cl)c4)cc32)c(C)c1C(=O)N1CCN(C)CC1`, the result_ITMP was 7.98%.
For `Cc1[nH]c2ccc(Cl)cc2c1C1=CCNCC1`, the result_ITMP was 96.8%.
In the case of `Cc1ccc(NC(=O)c2ccc(CN3CCN(C)CC3)cc2)cc1Nc1nc(-c2cccnc2)cs1`, the result_ITMP was 54%.
Work on `COc1ccc(C(=O)/C(Br)=C/C(=O)[O-])cc1` yielded a result_ITMP of 7.96%.
`C=C1C(=O)O[C@@H]2[C@H]3C(C)=CC[C@@]34O[C@@]4(C)CC[C@@H]12` gave a result_ITMP of 2.15%.
For `CC(=O)c1ccc2c(c1)N(CCCN1CCC(CCO)CC1)c1ccccc1S2`, the result_ITMP was 50.4%.
`O=C([O-])CCC(=O)OC[C@H](NC(=O)C(Cl)Cl)C(O)c1ccc([N+](=O)[O-])cc1` (stereo partly shown) was tested, and the result_ITMP was 1.81%.
Work on `CCN(CC)CCOc1ccc(/C(=C(\Cl)c2ccccc2)c2ccccc2)cc1` yielded a result_ITMP of 108%.
`Cc1cc(N2CCOCC2)cc2nc(-c3c(NC[C@@H](O)c4cccc(Cl)c4)cc[nH]c3=O)[nH]c12` showed a result_ITMP of -0.86%.
`CCOc1cc2ncc(C#N)c(Nc3ccc(F)c(Cl)c3)c2cc1NC(=O)/C=C/CN(C)C` was tested, and the result_ITMP was 73.9%.
`O=C([O-])P(=O)([O-])[O-]` gave a result_ITMP of -2.03%.
`c1ccc(Oc2nc(NC3CCCCC3)c3nc[nH]c3n2)cc1` was tested, and the result_ITMP was -2.48%.
With `CO/N=C(\C(=O)N[C@@H]1C(=O)N2C(C(=O)[O-])=CCS[C@H]12)c1csc(N)n1` the result_ITMP was -1.89%.
In the case of `NC(=O)C1CCCc2c1[nH]c1ccc(Cl)cc21` (stereo not shown), the result_ITMP was -0.07%.
For `CN(C)CC(O)Cn1c2ccc(Br)cc2c2cc(Br)ccc21` (stereo not shown), the result_ITMP was 28.6%.
`COc1cc(N2CCC(N3CCN(C)CC3)CC2)ccc1Nc1ncc(Cl)c(Nc2ccccc2P(C)(C)=O)n1` gave a result_ITMP of -0.55%.
`CN1C[C@@H]2c3ccccc3Oc3ccc(Cl)cc3[C@H]2C1.CN1C[C@H]2c3ccccc3Oc3ccc(Cl)cc3[C@@H]2C1` was tested, and the result_ITMP was 65.2%.
In the case of `CCCC(CCC)C(=O)[O-]`, the result_ITMP was -5.85%.
`CC(N)Cc1c[nH]c2ccc(O)cc12` (stereo not shown) gave a result_ITMP of -1.42%.
With `c1ccc2nc(N3CCNCC3)ccc2c1` the result_ITMP was 9.23%.
In the case of `O=C(O)c1ccccc1NC(=O)N1CCC(c2ccccc2C(F)(F)F)CC1`, the result_ITMP was -0.92%.
For `CC(C)Cc1ccc(C(C)C(=O)O)cc1` (stereo not shown) [R4A_0001344_001 / SPE_K14965640], the result_ITMP was 1.58%.
For `NC[C@@](O)(c1ccc(Cl)cc1)c1ccc(-c2cn[nH]c2)cc1`, the result_ITMP was 63.1%.
Work on `c1ccc(C2CN3CCSC3=N2)cc1` (stereo not shown) [R4A_0001404_001 / SPE_K73107279] yielded a result_ITMP of -7.98%.
Work on `OC(CNc1ccccc1)Cn1c2ccc(Br)cc2c2cc(Br)ccc21` (stereo not shown) yielded a result_ITMP of -2.55%.
Work on `C=CCN(C)CCCCCCOc1ccc(C(=O)c2ccc(Br)cc2)c(F)c1` yielded a result_ITMP of 92.9%.
`COc1cc2nccc(Oc3ccc(NC(=O)C4(C(=O)Nc5ccc(F)cc5)CC4)cc3)c2cc1OC` gave a result_ITMP of 0.07%.
`CCCCC[C@H](O)/C=C/[C@@H]1[C@H]2C/C(=C/CCCC(=O)[O-])O[C@H]2C[C@H]1O` was tested, and the result_ITMP was 0.37%.
Compound `C[C@@H]([C@H](O)c1ccc(O)cc1)N1CCC(Cc2ccccc2)CC1.C[C@H]([C@@H](O)c1ccc(O)cc1)N1CCC(Cc2ccccc2)CC1` has a result_ITMP of 8.99%.
Compound `CN1CCC(=C2c3ccccc3Sc3ccccc32)CC1` has a result_ITMP of 44.9%.
Work on `CCCCOc1c(C(=O)c2c(F)cc(C)cc2F)cnc2[nH]ncc12` yielded a result_ITMP of 7.58%.
With `CCN1/C(=C/C(C)=O)Sc2ccc(OC)cc21` the result_ITMP was -4.89%.
For `O=C([O-])CN(CCN(CC(=O)[O-])CC(=O)O)CCN(CC(=O)[O-])CC(=O)O`, the result_ITMP was 0.03%.
In the case of `CCC1=C[C@@H]2C[N@](C1)Cc1c([nH]c3ccccc13)[C@@](C(=O)OC)(c1cc3c(cc1OC)N(C)[C@H]1[C@@](O)(C(=O)OC)[C@H](OC(C)=O)[C@]4(CC)C=CCN5CC[C@]31[C@@H]54)C2`, the result_ITMP was 7.31%.
`CN[C@@H]1C[C@@H](c2ccc(Cl)c(Cl)c2)c2ccccc21` gave a result_ITMP of 71.1%.
`CCn1cc(C(=O)[O-])c(=O)c2cc3c(cc21)OCO3` showed a result_ITMP of -4.34%.
`CCNC(=O)c1noc(-c2cc(C(C)C)c(O)cc2O)c1-c1ccc(CN2CCOCC2)cc1` gave a result_ITMP of -0.23%.
`C=CCCCCCCCCC(=O)[O-]` gave a result_ITMP of 1.9%.
Compound `Nc1nc(=O)c2c([nH]1)NCC(CNc1ccc(C(=O)N[C@@H](CCC(=O)[O-])C(=O)[O-])cc1)N2C=O` (stereo partly shown) has a result_ITMP of -2.25%.
With `CC(C)NC[C@@H](O)COc1cccc2ccccc12` [R4A_0000150_002 / SPE_K13994703] the result_ITMP was 20.2%.
In the case of `c1ccc(CCCN2CCN(CCOC(c3ccccc3)c3ccccc3)CC2)cc1`, the result_ITMP was 15%.
For `Nc1ccc(S(=O)(=O)[N-]c2cnc3ccccc3n2)cc1`, the result_ITMP was -3.26%.
`CN(C(=O)Cc1ccccc1)C(CN1CCCC1)c1ccccc1` (stereo not shown) was tested, and the result_ITMP was 6.1%.
For `CN(C)CCCN1c2ccccc2CCc2ccccc21`, the result_ITMP was 23.6%.
For `COC(=O)[C@]12CCC(C)(C)C[C@H]1[C@H]1C(=O)C=C3[C@@]4(C)C=C(C#N)C(=O)C(C)(C)[C@@H]4CC[C@@]3(C)[C@]1(C)CC2`, the result_ITMP was -10.9%.
For `C1CCC(N/C(=N/C23CC4CC(CC(C4)C2)C3)N2CCOCC2)CC1`, the result_ITMP was -0.26%.

— article PMC13083723 (Patterns, 2026)
